Measured values as given in PubChem BioAssay AID686978 (National Center for Advancing Translational Sciences (NCATS), 2013).
Values joined by “and” are separate entries in the source; they are usually repeats but may differ in a detail not shown here. Equal entries are not always repeated. In all, about 420,000 compounds went through this assay and about 64,000 (15%) were called active. Another 27% or so got no clear call; they are omitted. Calls come from the whole dose curve; as a rule, active = well fitted inhibition curve with a large enough effect; inconclusive = small, poorly fitted or top-dose-only effect; inactive = flat fitted curve, though single readings scatter. Not all results are given here. More than one record can exist for a structure, and the calls need not agree.

Assay: qHTS for Inhibitors of human tyrosyl-DNA phosphodiesterase 1 (TDP1): qHTS in cells in absence of CPT; note: nearly all actives have a fitted effect of over 55% in size
Settings: DT40 Tdp1-/- hTDP1 cells, no CPT, ATP luminescence, 48 h; activity change, negative = growth inhibition: at 46.2 µM (top of the series)
Method in brief: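 Seeded 400 DT40-hTDP1 cells/well (vehicle DMSO, no 20 nM CPT); pinned compounds; ≥48 hr at 37 °C; CellTiter-Glo luminescence as viability measure.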
% is set by controls: 0 for no effect and ±100 for the full control effect; potency is the fitted concentration of half-maximal effect.

Structure (SMILES) | activity change, negative = growth inhibition | Potency
Cc1ccc(S(=O)(=O)N2CCC(C(=O)NCC3CCCO3)CC2)cc1 (stereo not drawn) | 0.855% (inactive) | –
Cc1ccc(-c2ccnc(-n3ncc(C(=O)N(C)Cc4cccc5ncccc45)c3C3CC3)n2)o1 | -13.8% (inactive) | –
COc1ccc(-c2csc(Nc3ccc(O)cc3)n2)cc1 | – | 6.51 µM (active)
CC1(C)CC(N2CCN(C(c3ccccc3)c3ccccc3)CC2)=CC(=[N+]2CCCCC2)C1 | – | 0.164 µM (active)
Cc1nc2nc(SCC(=O)NCc3ccco3)nn2c(C)c1Cc1ccccc1 | -22.9% (inactive) | –
CCOC(=O)C1(CCOC)CCN(Cc2ccc(C(=O)OC)cc2)CC1 | -24.2% (inactive) | –
CCOc1cc(NC(=S)NCc2ccco2)c(OCC)cc1NC(=O)c1ccco1 | -26.8% (inactive) | –
N#Cc1c(N)nc2c3c(sc(=N)c2c1N)NC(=O)CC3c1ccccc1Cl (stereo not drawn) | – | 13 µM (active)
Cc1cc(C)n(C(=O)CCNC(=O)c2ccccc2Cl)n1 | -11.5% (inactive) | –
CS(=O)(=O)c1ccc(-c2nnn(CC(=O)Nc3ccc4c(c3)OCCO4)n2)cc1 | -22.9% (inactive) | –
Cc1ccc(NC(=O)COC(=O)CN2CCSC2=O)cc1F | 9.29% (inactive) | –
CC(C)[C@H](NC(=O)OCc1ccccc1)C(=O)OCc1ccccc1 | -26.4% (inactive) | –
COc1ccc(OCCCC(=O)Oc2ccc(OC)cc2)cc1 | -13% (inactive) | –
COc1ccc(OC)c(C(O)c2nc3ccccc3n2C)c1 (stereo not drawn) | 13.2% (inactive) | –
Cc1cc(C)nc(SCC(=O)N(C)C)n1 | 13.2% (inactive) | –
O=c1[nH]n(-c2ccc([N+](=O)[O-])cc2)c(=O)c2ccccc12 | 0.976% (inactive) | –
CCCn1nnnc1NCc1ccc(CC)cc1 | -10.5% (inactive) | –
O=C(c1ccc(Oc2ccc(Cl)cc2)c([N+](=O)[O-])c1)N1CCCC1 | – | 14.6 µM (active)
CCn1ccnc1CNC(=O)CC1C(=O)NCCN1CCCc1ccccc1 (stereo not drawn) | 9.87% (inactive) | –
O=C(CC1NCCNC1=O)Nc1ccc(Oc2ccccc2)cc1 (stereo not drawn) | 0.505% (inactive) | –
CNC(=O)n1ccc(C(=O)N2CCCCC2)n1 | -13.1% (inactive) | –
NC(=O)COc1ccc2c3c(c(=O)oc2c1)CCCCC3 | -16.1% (inactive) | –
O=[N+]([O-])c1cc(S(=O)(=O)Nc2cccc(Cl)c2)ccc1N=Nc1c(O)[nH]c2ccccc12 | – | 25.9 µM (active)
Oc1ccccc1-c1nc(/C=C/c2ccc(F)cc2)no1 | -29.4% (inactive) | –
CCCc1cc(=O)oc2c(C)c(OCC(=O)NCc3ccccn3)ccc12 | -5.71% (inactive) | –
CN(C)S(=O)(=O)c1ccc(Oc2ccc(S(=O)(=O)N(C)C)cc2)cc1 | – | 18.4 µM (active)
CCN(CC(=O)NC1CCS(=O)(=O)C1)S(=O)(=O)c1ccccc1 (stereo not drawn) | 5.32% (inactive) | –

Structure (SMILES) | activity change, negative = growth inhibition | Potency
CCCOP(=O)(c1ccc(N(C)C)cc1)C(O)c1cc(OC)c(OC)c(OC)c1 (stereo not drawn) | -28.2% (inactive) | –
COc1cccc(-c2nc3cc(C)ccc3o2)c1 | -25.6% (inactive) | –
C/C(=N\NC(=O)OC(C)(C)C)c1ccc[nH]1 | -16.5% (inactive) | –
COc1ccc2cc(C(=O)O)n(CC(=O)c3ccccc3)c2c1 | 12.2% (inactive) | –
COc1ccc(-c2[nH]ncc2CN(C)Cc2c(C)n[nH]c2C)c(OC)c1 | 2.69% (inactive) | –
COC(=O)C[C@@H]1C=C[C@@H](NC(=O)c2ccc3c(c2)OCO3)[C@@H](CO)O1 | -10.5% (inactive) | –
Cc1cc[n+](-c2[nH]c(=O)sc2/C=N/NC(=O)c2ccccc2[O-])cc1C | 7.5% (inactive) | –
CC(C)CC(=O)Nc1nnc(S(=O)(=O)N(C)c2ccc(Cl)cc2)s1 | – | inactive and 326 nM (active)
O=C(NCCN1CCOCC1)c1cc(-c2cccs2)nc2ccccc12 | -17.6% (inactive) | –
O=C(CCCOc1ccccc1)NCc1ccco1 | 3.07% (inactive) | –
NS(=O)(=O)c1ccc(CCNC(=O)COC(=O)COc2cccc(C(F)(F)F)c2)cc1 | 5.08% (inactive) | –
Cc1cccc(NC(=S)N2CCC(C(=O)c3ccc(F)cc3)CC2)c1 | – | 13 µM (active)
COc1ccc(C(=O)COC(=O)c2ccc([N+](=O)[O-])s2)cc1OC | -8.4% (inactive) | –
COc1ccc(NC(=O)C(c2ccccc2)N2Cc3ccccc3C2=O)cc1 (stereo not drawn) | -8.19% (inactive) | –
CC1C=CCC2C(=O)N(c3cccc(C(=O)N4CCCCCC4)c3)C(=O)C12 (stereo not drawn) | -13% (inactive) | –
CC(NC(=O)C(=O)NN=C1CCC(C(C)(C)C)CC1)c1ccccc1 (stereo not drawn) | 4.32% (inactive) | –
O=C1CCN(C(=S)NCCc2ccccc2)CC1 | 4.41% (inactive) | –
Cc1ccc(NS(=O)(=O)c2cccs2)cc1S(=O)(=O)N1CCCCCC1 | -28.3% (inactive) | –
Cc1noc(C)c1CSCC(=O)Nc1ccc(Br)cc1Cl | – | 10.3 µM (active)
CS(=O)(=O)Nc1cccc(-c2cn3ccccc3n2)c1 | -17.7% (inactive) | –
CCCn1c(SCC(N)=O)nnc1C(C)C | -8.78% (inactive) | –
CC(Oc1cccc(Cl)c1)C(=O)Nc1ccc(S(=O)(=O)Nc2ncccn2)cc1 (stereo not drawn) | -0.0684% (inactive) | –
Cc1ccc(NC(=O)N2CCSc3ccccc32)cc1 | -29.7% (inactive) | –
CCOC(=O)C1C(c2ccc(O)cc2)NC(=O)NC1(O)C(F)(F)F (stereo not drawn) | 16.9% (inactive) | –
O=C(CCC(=O)OCc1cccc(C(=O)Oc2ccccc2)c1)Nc1cccc2ccccc12 | -21.2% (inactive) | –
C=CCOc1ccc(/C=C/C(=O)OC(C)C(=O)Nc2ccc(NC(C)=O)cc2)cc1 (stereo not drawn) | 3.52% (inactive) | –
